Counter-ions that a name gives are not always drawn. Unmarked numbers belong to inactive results.
Tests used:
Conditions in all cases: 20 µM
[1] = test system: Salmonella enterica typhimurium; experiment: growth AUC normalised to DMSO control (fraction of control); higher = less growth inhibition, active = hit call of the paper
How it was run: (§1)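 After two anaerobic passages, pathogens were added at a starting OD578 of 0.01 to pre-reduced mGAM plates holding compound at 20 μM with 1% DMSO; hemin and NAD were supplemented for Haemophilus parainfluenzae. Sealed with breathable membranes, plates were read at OD578 hourly for 24 h, in three biological replicates. The trapezoidal rule, applied up to the exponential-to-stationary transition, gave the growth-curve AUC, which was normalised to DMSO controls on the same plate.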

Shigella flexneri = experiment: as above
How it was run: as §1

Vibrio cholerae = experiment: as above
How it was run: as §1

[2] = test system: Yersinia pseudotuberculosis; experiment: as above
How it was run: as §1

P. vulgatus RND KO = experiment: growth AUC normalised to DMSO control (median) (fraction of control); higher = less growth inhibition, active = hit call of the paper
How it was run: (§2)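 Each strain went through two overnight passages under anaerobic conditions before growth in mGAM in 96-well plates, starting at OD578 0.01, with each compound from the approved-drug library at 20 μM and 1% DMSO. Inside an anaerobic incubator, OD578 was recorded every hour for 24 h. Growth curves were cut off at entry into stationary phase, and the area under the curve was calculated by the trapezoidal rule and normalised to vehicle wells on the same plate. Reported values are medians of three biological replicates.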

P. vulgatus WT = experiment: as above
How it was run: as §2

[3] = test system: S. enterica typhimurium WT; experiment: as above
How it was run: as §2

[4] = test system: S. enterica typhimurium tolC KO; experiment: as above
How it was run: as §2
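Throughout, for growth AUC normalised to DMSO control (median): active when median AUC fell below 0.1.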

Compound | growth AUC normalised to DMSO control [1] | growth AUC normalised to DMSO control (Shigella flexneri) | growth AUC normalised to DMSO control (Vibrio cholerae) | growth AUC normalised to DMSO control [2] | growth AUC normalised to DMSO control (P. vulgatus RND KO) | growth AUC normalised to DMSO control (P. vulgatus WT) | growth AUC normalised to DMSO control [3] | growth AUC normalised to DMSO control [4]
Nc1ccc(S(=O)(=O)Nc2nccs2)cc1 [Sulfathiazole] | 1.02 | 1 | 1.01 | 1.01 | 0.995 | 1.01 | 0.985 | 0.974
CN(C)CCCN1c2ccccc2Sc2ccc(Cl)cc21 [Chlorpromazine hydrochloride] | 0.996 | 0.983 | 0.877 (active) | 0.985 | 0.924 | 0.903 | 1 | 0.962
O=C(c1ccc(F)cc1)C1CCN(CCn2c(=O)[nH]c3ccccc3c2=O)CC1 [Ketanserin tartrate hydrate] | 1.01 | 1.03 | 0.894 | 1 | 1.03 | 1.05 | 1.02 | 0.997
Nc1ccccc1S(N)(=O)=O [o-Sulfanilamide] | 0.993 | 0.971 | 0.988 | 0.99 | 1.01 | 1.01 | 1.01 | 1
COc1cc(N)c(Cl)cc1C(=O)NC1CCN(CCCOc2ccc(F)cc2)CC1OC (configuration not stated) [Cisapride] | 1 | 1.01 | 0.929 | 0.989 | 0.945 | 0.941 | 1 | 0.947
CCOC(=O)C1=C(COCCN)NC(C)=C(C(=O)OC)C1c1ccccc1Cl (configuration not stated) [Amlodipine] | 0.997 | 0.99 | 0.985 | 1.01 | 1.02 | 1.02 | 1.02 | 1.01
O=C1OCCN1/N=C/c1ccc([N+](=O)[O-])o1 [Furazolidone] | 0.391 (active) | 0.0191 (active) | 0.0449 (active) | 0.842 (active) | 0.0122 (active) | 0.00859 (active) | 0.459 | 0.609
CC(C)NCC(O)c1ccc(O)c(O)c1 (single isomer, unassigned; (+)) [(+) Isoproterenol-(+)-bitartrate salt] | 1.02 | 1.02 | 1.03 | 0.913 | 1.01 | 1.03 | 1.01 | 0.984
CN(N=O)C(=O)N[C@H]1C(O)O[C@H](CO)[C@@H](O)[C@@H]1O (mixture of isomers) [Streptozotocin] | 0.659 (active) | 0.0254 (active) | 0.141 (active) | 0.0388 (active) | 0.0955 (active) | 0.0778 (active) | 0.725 | 0.694
NC[C@H]1CC[C@H](C(=O)O)CC1 [Tranexamic acid] | 1 | 1.01 | 1.04 | 1.02 | 1.04 | 1.04 | 1 | 1
CC(C[N+](C)(C)C)OC(N)=O (configuration not stated) [Bethanechol chloride] | 1 | 1.01 | 1.02 | 0.986 | 0.982 | 0.997 | 1 | 0.993
Clc1ccc(C(Cn2ccnc2)OCc2ccsc2Cl)c(Cl)c1 (configuration not stated) [Tioconazole] | 0.986 | 0.984 | 0.909 | 1.07 | 0.932 | 0.929 | 1 | 0.903
CN(C)CCOC(=O)COc1ccc(Cl)cc1 [Meclofenoxate hydrochloride] | 0.977 | 0.942 | 0.977 | 0.935 | 0.996 | 0.985 | 1.01 | 0.995
C[C@]12CC[C@@H]3c4ccc(O)cc4CC[C@H]3[C@@H]1CC[C@@H]2O [Estradiol-17 beta] | 1.02 | 1.01 | 0.992 | 1.01 | 0.941 | 0.941 | 1.02 | 0.997
CCC1NC(=O)c2cc(S(N)(=O)=O)c(Cl)cc2N1 (configuration not stated) [Quinethazone] | 1.01 | 1.03 | 1.05 | 1.01 | 1.06 | 1.12 | 1.01 | 1.01
CCS(=O)(=O)CCn1c([N+](=O)[O-])cnc1C [Tinidazole] | 1.01 | 0.99 | 1 | 0.971 | 0.0183 (active) | 0.0185 (active) | 1 | 0.995
CC[N+](C)(C)Cc1ccccc1Br [Bretylium tosylate] | 1 | 1.01 | 1.02 | 1.02 | 0.995 | 1.03 | 1 | 0.999
Cc1cccc(C)c1NC(=O)C(C)N (configuration not stated) [Tocainide hydrochloride] | 1 | 0.967 | 1.01 | 0.985 | 1.02 | 1.02 | 0.999 | 1
O=P(O)(O)C(Cl)(Cl)P(=O)(O)O [Clodronate disodium] | 0.986 | 0.993 | 0.964 | 0.991 | 1 | 1.01 | 0.997 | 0.986
CN(C)CCC=C1c2ccccc2C=Cc2ccccc21 [Cyclobenzaprine hydrochloride] | 0.98 | 0.955 | 0.866 (active) | 0.998 | 0.933 | 0.936 | 1 | 0.853
CO[C@H]1/C=C/O[C@@]2(C)Oc3c(C)c(O)c4c(O)c(c(/C=N/N5CCN(C6CCCC6)CC5)c(O)c4c3C2=O)NC(=O)/C(C)=C\C=C\[C@H](C)[C@H](O)[C@@H](C)[C@@H](O)[C@@H](C)[C@H](OC(C)=O)[C@@H]1C [Rifapentine] | 0.258 (active) | 0.588 (active) | 1.03 | 0.0449 (active) | 0.0203 (active) | 0.0164 (active) | 0.78 | 0.716
CN(CCOc1ccc(CC2SC(=O)NC2=O)cc1)c1ccccn1 (configuration not stated) [Rosiglitazone hydrochloride] | 1.02 | 1.08 | 1.01 | 0.975 | 1.06 | 1.04 | 1.02 | 0.993
Cc1nnc(NS(=O)(=O)c2ccc(N)cc2)s1 [Sulfamethizole] | 0.985 | 0.98 | 0.978 | 1.01 | 1 | 1 | 0.978 | 0.984
CCC1(c2ccccc2)NC(=O)N(C)C1=O (configuration not stated) [Mephenytoin] | 1.01 | 0.997 | 1.02 | 1.01 | 1 | 1.03 | 1 | 1
N[C@@H](Cc1cc(I)c(Oc2ccc(O)c(I)c2)c(I)c1)C(=O)O [Liothyronine] | 0.985 | 0.951 | 0.981 | 0.976 | 0.987 | 0.984 | 1.01 | 1
O=C(O)c1ccccc1OP(=O)(O)O [Fosfosal] | 0.983 | 0.984 | 0.994 | 0.988 | 1 | 1.02 | 1 | 1.01
O=C(NCCN1CCOCC1)c1ccc(Cl)cc1 [Moclobemide] | 0.981 | 0.961 | 0.957 | 1.01 | 0.994 | 0.987 | 0.998 | 0.996
Cc1cc(C(=O)NNCc2ccccc2)no1 [Isocarboxazid] | 0.994 | 1.02 | 1.03 | 0.996 | 1.05 | 1.05 | 0.998 | 0.993
CCN(CC)CCCC(C)Nc1ccnc2cc(Cl)ccc12 (configuration not stated) [Chloroquine diphosphate] | 0.997 | 0.982 | 1.01 | 1.01 | 1.02 | 1.02 | 1 | 1

From the supplement of paper PMC12350171
